Only some compounds are listed: those with a hit (about 4% of all), similar ones and a draw of the others.
TROY NFkB inh = TROY signaling inhibition. Q293 LMP1-TROYcd NF-kB luciferase reporter, 4 h. inhibition, % at 10 µM. 360,000 tested, 0.98% active. AID 1347056;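 active means compounds whose plate-normalised and pattern-corrected inhibition of the luciferase reporter signal at the single screening dose is 50% or more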
CF NFkB block = inhibitors of cystic fibrosis induced NF-kB; KKLEB NF-kB-GFP reporter, PAF-induced, GFP fluorescence overnight; inhibition, % at 5 µM; 360,000 tested, 0.86% active;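 active means at least 50% inhibition at 5 µM, scaled per plate between neutral and stimulator controls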;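 further: PAF is a Pseudomonas aeruginosa culture filtrate used as stimulus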
KKLEB cytotox = counter-screen for CF NF-kB inhibitors: cytotoxicity; KKLEB CF airway cells viability, ATPlite luminescence, overnight; stronger effect = lower value; cells stimulated with P. aeruginosa culture filtrate; activity change (cytotoxicity), % at 5 µM; 360,000 tested, 0.36% active; AID 602141;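 active means corrected activity change at or below -50% at 5 µM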
TWEAK-Fn14 inh = blocks TWEAK-Fn14 interaction in a reporter cell assay. TWEAK-stimulated Fn14 reporter cells, luciferase luminescence, 8 h. inhibition, % at 10 µM. 360,000 tested, 2% active; in the data active means inhibition above about 50%
Peg3 prom inh-1 = reduces Peg3 promoter-driven luciferase expression in HeLa. HeLa PEG-Prom luciferase reporter, luminescence, overnight. inhibition, % at 20 µM. 360,000 tested, 1.7% active. AID 588405;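 active means inhibition of at least 50% at 20 µM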
HIF-2a inh = blocks HIF-2a reporter activity; 786-0 RCC cells HIF-2a reporter, luciferase luminescence, overnight; inhibition, % at 18.8 µM; 360,000 tested, 0.72% active; AID 624352;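 active means inhibition of the luminescence signal of 40% or more relative to plate controls, in a single-dose primary screen at 18.75 µM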
Peg3 prom inh-2 = confirmation of Peg3 promoter inhibitors; AID 602417; 1,300 tested, 84% active; inhibition, % at 20 µM; HeLa PEG-Prom luciferase reporter, luminescence, overnight; shares compounds with Peg3 prom inh-1;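 active means at 20 µM dose, 40% or more inhibition averaged across four replicates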
CF NFkB conf = confirmation of cystic fibrosis induced NF-kB inhibitors; 1,300 tested, 64% active; KKLEB CF airway cells, PAF-induced NF-kB-GFP fluorescence, overnight; AID 602472; shares compounds with CF NFkB block; inhibition, % at 5 µM; in the data active means inhibition above about 40%;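 further: stimulus PAF is a Pseudomonas aeruginosa filtrate and not platelet activating factor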
Mdm2-MdmX confirm = Mdm2/MdmX (human) interaction inhibition, confirmed | 740 tested, 99% active | SaOS-2 split-luciferase Mdm2/MdmX complementation, luminescence | AID 504601 | inhibition, % at 8 µM | shares compounds with HIF-2a inh;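 active means mean inhibition of the luminescence signal across two replicates at or above 26 percent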
Target sequence (O15151 whole entry, looked up): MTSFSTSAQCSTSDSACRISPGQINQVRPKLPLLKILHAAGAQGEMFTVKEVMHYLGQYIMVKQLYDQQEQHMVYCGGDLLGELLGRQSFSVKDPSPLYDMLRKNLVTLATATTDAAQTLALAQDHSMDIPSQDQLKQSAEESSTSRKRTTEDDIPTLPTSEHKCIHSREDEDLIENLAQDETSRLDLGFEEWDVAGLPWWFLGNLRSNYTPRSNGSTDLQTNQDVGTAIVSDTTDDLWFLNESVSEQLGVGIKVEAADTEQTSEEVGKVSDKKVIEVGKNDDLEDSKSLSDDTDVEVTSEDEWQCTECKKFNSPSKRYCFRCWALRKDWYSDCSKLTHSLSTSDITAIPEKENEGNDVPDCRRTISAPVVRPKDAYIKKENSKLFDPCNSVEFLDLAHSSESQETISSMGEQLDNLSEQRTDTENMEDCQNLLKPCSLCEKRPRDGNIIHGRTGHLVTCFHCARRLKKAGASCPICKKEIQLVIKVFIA
Target sequence (Q00987 whole entry, looked up): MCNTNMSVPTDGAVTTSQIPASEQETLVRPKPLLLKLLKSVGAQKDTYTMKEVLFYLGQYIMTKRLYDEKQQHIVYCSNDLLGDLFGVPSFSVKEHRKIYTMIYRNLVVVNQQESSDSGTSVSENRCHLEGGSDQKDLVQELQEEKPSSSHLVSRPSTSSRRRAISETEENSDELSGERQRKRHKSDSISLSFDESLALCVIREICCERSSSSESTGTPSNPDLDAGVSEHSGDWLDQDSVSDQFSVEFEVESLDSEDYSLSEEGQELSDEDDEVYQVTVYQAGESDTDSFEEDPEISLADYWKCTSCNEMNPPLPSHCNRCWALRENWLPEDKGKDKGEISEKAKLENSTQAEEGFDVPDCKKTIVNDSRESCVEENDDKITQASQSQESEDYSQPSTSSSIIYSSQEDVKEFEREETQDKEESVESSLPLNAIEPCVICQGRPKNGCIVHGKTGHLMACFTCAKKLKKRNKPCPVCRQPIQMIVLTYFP
HIF-2a conf = HIF-2a inhibition, single concentration confirmation; shares compounds with HIF-2a inh; 786-0 RCC cells, HIF-2a luciferase reporter luminescence, overnight; inhibition, % at 18.8 µM; 1,800 tested, 56% active; AID 651580;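 active means mean inhibition across four replicates of at least 40 percent at the single tested concentration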
HIF-1a cs = HIF-1a inhibition counter-screen for HIF-2a hits; shares compounds with HIF-2a inh; inhibition, % at 18.8 µM; MiaPaCa-2 HIF-1a luciferase reporter, desferoxamine, overnight; 1,800 tested, 72% active;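 active means mean inhibition of the reporter signal across four replicates at the single tested dose of 50% or more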
Each line names hits and unclear results; the compound was inactive in the other large screens (follow-up assays come after a bar, where shown).

Clc1ccc(C(Cl)(Cl)Cl)c(Cl)c1	none
NC(=O)c1c(Br)n(C2OC(CO)C(O)C2O)c2ncnc(N)c12 (stereo not given)	CF NFkB block 61 | CF NFkB conf 61
COc1ccc(-c2nn(CCC#N)cc2C(=O)NCc2ccccc2)cc1OC	none
Cc1cccn2c(=O)c3c(nc12)N1CCCCC1C1(C3)C(=O)N(C)C(=O)N(C)C1=O (stereo not given)	none
CCOc1cc2c(cc1OCC)-n1cccc1C(c1cc(OC)ccc1F)NC2 (stereo not given)	none
C[C@]12CC[C@H]3C(CCC4(O)CC(O)CC[C@]34C=O)C1=CC[C@H]2c1ccc(=O)oc1 (stereo not given in full)	Peg3 prom inh-1 105 | Peg3 prom inh-2 97
Cc1ccccc1NC(=NCCCN1CC1)Nc1ccccc1C	none
CC(=O)OC1(C)CC(C)C(=O)C(C(O)CC2CC(=O)NC(=O)C2)C1 (stereo not given)	TROY NFkB inh 85.8, CF NFkB block 80.6, TWEAK-Fn14 inh 102.9, Peg3 prom inh-1 105.4, HIF-2a inh 77.3 | Peg3 prom inh-2 97.8 | CF NFkB conf 114.1
c1ccc(-c2cc(-c3ccccc3)[n+](-c3ccccc3)c(-c3ccccc3)c2)cc1	TROY NFkB inh 71, TWEAK-Fn14 inh 86, Peg3 prom inh-1 111 | Peg3 prom inh-2 87 | Mdm2-MdmX confirm 102
O=C(CCN1CCN(CCO)CC1)N1c2ccccc2Sc2ccc(C(F)(F)F)cc21	none
COc1cccc2c1C(=O)c1c(O)c3c(c(O)c1C2=O)CC(O)(C(C)=NO)CC3OC1CC(N)C(O)C(C)O1 (stereo not given)	Peg3 prom inh-1 99 | Peg3 prom inh-2 99
COc1ccc(C[C@H]2NC[C@H](O)[C@H]2OC(C)=O)cc1	TROY NFkB inh 82, CF NFkB block 88, TWEAK-Fn14 inh 97, Peg3 prom inh-1 94, HIF-2a inh 91 | CF NFkB conf 116
COc1cccc(C2CC3C(=O)C=CC2N3Cc2ccccc2)c1 (stereo not given)	Peg3 prom inh-1 68, HIF-2a inh 48 | Peg3 prom inh-2 71 | HIF-2a conf 57 | HIF-1a cs inactive
COc1ccc(-n2nnnc2C(CCSC)N2CCC(n3c(=O)[nH]c4ccccc43)CC2)cc1 (stereo not given)	CF NFkB block 80.7, Peg3 prom inh-1 56.5 | Peg3 prom inh-2 42.4 | CF NFkB conf 69.8
Cc1ccccc1CN1Cc2cnnn2-c2ccccc2C1C#N (stereo not given)	TROY NFkB inh 55.8, TWEAK-Fn14 inh 95.7, Peg3 prom inh-1 95.3, HIF-2a inh 91.7 | Peg3 prom inh-2 98.0 | HIF-2a conf 96.7 | HIF-1a cs 106.5
Cc1c(C(=O)N2CCC3(CC2)OCCO3)sc2ncnc(N3CCN(c4ccccn4)CC3)c12	Peg3 prom inh-1 72 | Peg3 prom inh-2 56
CCC(COC(=O)c1cc(OC)c(OC)c(OC)c1)(c1ccccc1)N(C)C (stereo not given)	none
CCOC(=O)c1cnc(SCc2ccc(Cl)c(Cl)c2)nc1N1CC1	CF NFkB block 67 | CF NFkB conf inactive
O=C1NC2C(=CC(O)C(O)C2O)c2cc3c(c(O)c21)OCO3 (stereo not given)	TROY NFkB inh 84, CF NFkB block 89, KKLEB cytotox -64, TWEAK-Fn14 inh 95, Peg3 prom inh-1 100, HIF-2a inh 85 | Peg3 prom inh-2 98 | HIF-2a conf 84 | HIF-1a cs 106
O=c1[nH]c2ccccc2n1C1CCN(C(c2cc3ccccc3o2)c2nnnn2-c2ccc3c(c2)OCCO3)CC1 (stereo not given)	TROY NFkB inh 67, CF NFkB block 80, TWEAK-Fn14 inh 78, Peg3 prom inh-1 98 | CF NFkB conf 106
CC12CC[C@H]3[C@@H](CCC4(O)C[C@H](O)CCC34/C=N/NC(=O)c3ccc(O)cc3)C1(O)CCC2C1=CC(=O)OC1 (stereo not given in full)	none
CCN(CC)C(=O)c1ccc(NC(=O)Nc2ccccc2F)cc1	TROY NFkB inh 76, TWEAK-Fn14 inh 72, Peg3 prom inh-1 56 | Peg3 prom inh-2 45
O=Cc1cn(Cc2ccc(F)cc2)c2ccccc12	Peg3 prom inh-1 78 | Peg3 prom inh-2 69
CNc1cc(Cl)c2nonc2c1[N+](=O)[O-]	TROY NFkB inh 89, CF NFkB block 84, Peg3 prom inh-1 107, HIF-2a inh 95 | CF NFkB conf inactive | HIF-2a conf 93 | HIF-1a cs 106
CC[n+]1c(-c2ccccc2)c2cc(N)ccc2c2ccc(N)cc21	TROY NFkB inh 52.6, TWEAK-Fn14 inh 95.1, Peg3 prom inh-1 55.3 | Peg3 prom inh-2 87.3
C#C[C@]1(O)CCC2C3CCC4=C/C(=N/OCC(=O)NC(C)C(=O)NC(CCSC)C(=O)O)CC[C@]4(C)C3CC[C@@]21C (stereo not given in full)	none
COc1ccc(-n2nnnc2C(c2cccc(OC)c2OC)N2CCC(n3c(=O)[nH]c4ccccc43)CC2)cc1 (stereo not given)	CF NFkB block 84, Peg3 prom inh-1 55 | CF NFkB conf 41
CN1CCN(c2ccc(S(C)(=O)=O)cc2[N+](=O)[O-])CC1	none
COC(=O)C1=C(c2cccc(OC)c2OC)C[C@@H]2CC[C@H]1N2C(=O)NCC1CC1	none
CCC(=O)N1CC(=O)Nc2ccc(F)cc2C1c1ccc(F)cc1 (stereo not given)	none
COc1ccc(C(c2nnnn2-c2c(C)cccc2C)N2CCC3(CC2)C(=O)NCN3c2ccccc2)cc1 (stereo not given)	none
CC(=O)OC1N=C(c2ccccc2Cl)c2cc(Br)ccc2N(C)C1=O (stereo not given)	none
COc1cc(C(=O)N/N=C/C23CC[C@@H](O)CC2(O)CC[C@@H]2[C@@H]3CCC3(C)C(C4=CC(=O)OC4)CCC23O)ccc1O (stereo not given in full)	none
CCN(CCCl)c1cc(CN(C)C)cc(NC(=O)c2ccc(C(=O)Nc3cc(CN(C)C)cc(N(CC)CCCl)c3)cc2)c1	TROY NFkB inh 54, CF NFkB block 80, KKLEB cytotox -89, TWEAK-Fn14 inh 99, Peg3 prom inh-1 101, HIF-2a inh 70 | Peg3 prom inh-2 99
CCN(CC)CCN1Cc2ccccc2C1=N	none
O=C1NC(=O)C2(Cc3ccccc3N3CCCC32)C(=O)N1c1cccc(Cl)c1 (stereo not given)	none
COc1cc(C2c3cc4c(c(O)c3CC3COC(=O)C32)OCO4)cc(OC)c1OC (stereo not given)	CF NFkB block 51 | CF NFkB conf 90
